Data: publication PMC7862700, “An all-to-all approach to the identification of sequence-specific readers for epigenetic DNA modifications on cytosine”

Tests used:
Test in all cases: DAPPL (digital affinity profiling via proximity ligation, sequencing); 10 mM Tris-HCl pH 7.5, 50 mM NaCl, 1 mM DTT, 4% glycerol, room temperature, 30 min; GST-TFs on glutathione beads, 16-mer random dsDNA library, 0.1% formaldehyde crosslink after washing; high values mean tight binding
Details in all cases: protein: recombinant; tags: N-terminal GST; dsDNA, one strand shown
FLI1 = target: T1, FLI1 (Homo sapiens, UniProt Q01543 1-452)
T1 sequence: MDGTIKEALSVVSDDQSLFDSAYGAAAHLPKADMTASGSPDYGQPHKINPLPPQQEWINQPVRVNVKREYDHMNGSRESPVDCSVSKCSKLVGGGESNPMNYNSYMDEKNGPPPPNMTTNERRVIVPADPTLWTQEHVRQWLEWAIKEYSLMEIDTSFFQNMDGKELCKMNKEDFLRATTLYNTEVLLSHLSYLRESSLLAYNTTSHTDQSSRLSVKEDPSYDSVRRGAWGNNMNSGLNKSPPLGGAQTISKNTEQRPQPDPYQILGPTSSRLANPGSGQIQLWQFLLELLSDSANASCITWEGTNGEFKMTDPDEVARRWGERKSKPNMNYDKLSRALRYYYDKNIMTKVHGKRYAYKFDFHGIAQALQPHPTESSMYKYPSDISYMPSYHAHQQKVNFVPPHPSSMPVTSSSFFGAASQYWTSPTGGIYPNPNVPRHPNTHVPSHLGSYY
Method in brief: (§1)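 In yeast, human transcription factors were expressed with a GST fusion, then pulled down on glutathione beads and given DNA barcodes. Pooled with a tag-only sample, they were exposed to 200 nmole of a 16-mer random double-stranded DNA library (Tris/NaCl/DTT/glycerol buffer, room temperature, 30 min), washed, crosslinked with 0.1% formaldehyde, proximity-ligated using BsaI/T4 ligase for 1 h at 37 °C, PCR-amplified and read on an Illumina NextSeq500. Each hexamer's frequency of reads for a factor, divided by the matching frequency for the tag-only sample, gives the binding signal.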

ELK1 = target: T2, ELK1 (Homo sapiens, UniProt P19419 1-428)
T2 sequence: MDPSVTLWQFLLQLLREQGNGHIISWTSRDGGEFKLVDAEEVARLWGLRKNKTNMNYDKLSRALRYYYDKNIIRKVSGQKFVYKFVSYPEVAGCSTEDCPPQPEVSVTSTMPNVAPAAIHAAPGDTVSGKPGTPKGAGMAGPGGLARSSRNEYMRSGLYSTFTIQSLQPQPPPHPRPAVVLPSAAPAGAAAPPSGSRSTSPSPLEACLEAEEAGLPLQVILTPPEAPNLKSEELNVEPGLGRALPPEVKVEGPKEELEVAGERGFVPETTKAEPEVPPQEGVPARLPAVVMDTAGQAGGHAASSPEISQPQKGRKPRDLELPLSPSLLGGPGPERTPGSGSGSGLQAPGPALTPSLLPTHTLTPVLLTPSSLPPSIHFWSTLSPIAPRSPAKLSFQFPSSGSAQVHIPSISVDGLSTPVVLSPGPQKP
Method in brief: as §1

GABPA = target: T3, GABPA (Homo sapiens, UniProt Q06546 1-454)
T3 sequence: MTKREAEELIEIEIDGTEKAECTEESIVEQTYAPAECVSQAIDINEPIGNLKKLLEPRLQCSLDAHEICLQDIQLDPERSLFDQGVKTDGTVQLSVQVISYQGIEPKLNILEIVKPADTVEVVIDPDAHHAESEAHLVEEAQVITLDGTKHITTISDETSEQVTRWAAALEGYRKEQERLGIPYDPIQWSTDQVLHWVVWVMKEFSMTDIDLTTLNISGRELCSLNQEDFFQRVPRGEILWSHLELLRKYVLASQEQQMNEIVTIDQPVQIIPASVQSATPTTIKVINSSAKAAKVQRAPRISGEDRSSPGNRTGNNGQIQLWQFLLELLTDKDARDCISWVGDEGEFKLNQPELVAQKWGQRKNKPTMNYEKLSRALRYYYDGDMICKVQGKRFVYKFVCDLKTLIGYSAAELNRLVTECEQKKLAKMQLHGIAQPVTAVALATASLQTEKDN
Method in brief: as §1

ERG = target: T4, ERG (Homo sapiens, UniProt P11308 1-479)
T4 sequence: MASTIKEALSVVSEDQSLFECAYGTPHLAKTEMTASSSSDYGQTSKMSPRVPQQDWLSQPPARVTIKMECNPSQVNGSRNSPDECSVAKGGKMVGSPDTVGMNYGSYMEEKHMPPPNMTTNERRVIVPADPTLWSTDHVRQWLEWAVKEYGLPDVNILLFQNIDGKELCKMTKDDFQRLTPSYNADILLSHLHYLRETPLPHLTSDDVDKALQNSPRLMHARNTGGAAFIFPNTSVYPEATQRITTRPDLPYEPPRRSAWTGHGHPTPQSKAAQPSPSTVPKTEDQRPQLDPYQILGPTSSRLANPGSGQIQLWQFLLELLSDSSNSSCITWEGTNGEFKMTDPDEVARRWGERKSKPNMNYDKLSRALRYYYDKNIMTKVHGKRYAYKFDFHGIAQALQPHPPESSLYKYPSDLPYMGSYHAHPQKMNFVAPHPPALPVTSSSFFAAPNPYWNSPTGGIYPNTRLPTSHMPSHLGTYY
Method in brief: as §1

ELF1 = ELF1 (Homo sapiens, UniProt P32519 1-619)
Method in brief: as §1

EHF = target: T5, EHF (Homo sapiens, UniProt Q9NZC4 1-300)
T5 sequence: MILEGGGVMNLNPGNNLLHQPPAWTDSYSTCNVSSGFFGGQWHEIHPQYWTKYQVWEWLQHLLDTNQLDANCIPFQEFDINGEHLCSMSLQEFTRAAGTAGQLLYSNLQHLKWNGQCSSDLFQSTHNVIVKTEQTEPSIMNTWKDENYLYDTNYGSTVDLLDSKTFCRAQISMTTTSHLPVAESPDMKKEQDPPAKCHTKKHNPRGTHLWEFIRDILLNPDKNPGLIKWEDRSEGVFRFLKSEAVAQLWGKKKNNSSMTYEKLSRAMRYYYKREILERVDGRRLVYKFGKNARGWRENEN
Method in brief: as §1

SPI1 = SPI1 (Homo sapiens, UniProt P17947 1-270)
Method in brief: as §1

SPIB = SPIB (Homo sapiens, UniProt Q01892 1-262)
Method in brief: as §1

ELK3 = target: T6, ELK3 (Homo sapiens, UniProt P41970 1-407)
T6 sequence: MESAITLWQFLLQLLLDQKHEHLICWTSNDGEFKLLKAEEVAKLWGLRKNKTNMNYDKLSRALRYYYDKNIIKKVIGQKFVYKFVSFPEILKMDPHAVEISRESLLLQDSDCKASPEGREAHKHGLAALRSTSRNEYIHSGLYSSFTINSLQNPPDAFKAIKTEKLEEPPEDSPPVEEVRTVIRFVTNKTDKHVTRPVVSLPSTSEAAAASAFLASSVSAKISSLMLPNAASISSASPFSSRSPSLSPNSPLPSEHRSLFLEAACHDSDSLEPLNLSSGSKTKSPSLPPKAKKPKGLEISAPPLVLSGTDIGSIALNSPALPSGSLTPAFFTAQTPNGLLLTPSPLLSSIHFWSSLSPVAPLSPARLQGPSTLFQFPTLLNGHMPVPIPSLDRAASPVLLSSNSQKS
Method in brief: as §1

FEV = target: T7, FEV (Homo sapiens, UniProt Q99581 1-238)
T7 sequence: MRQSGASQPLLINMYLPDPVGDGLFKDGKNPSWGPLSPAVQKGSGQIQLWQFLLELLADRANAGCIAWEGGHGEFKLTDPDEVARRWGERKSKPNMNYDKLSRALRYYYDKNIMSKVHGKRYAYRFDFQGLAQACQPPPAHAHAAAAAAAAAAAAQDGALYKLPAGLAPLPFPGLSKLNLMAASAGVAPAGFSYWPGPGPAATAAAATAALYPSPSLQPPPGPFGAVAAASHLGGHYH
Method in brief: as §1

ETV5 = ETV5 (Homo sapiens, UniProt P41161 1-510)
Method in brief: as §1

SPIC = target: T8, SPIC (Homo sapiens, UniProt Q8N5J4 1-248)
T8 sequence: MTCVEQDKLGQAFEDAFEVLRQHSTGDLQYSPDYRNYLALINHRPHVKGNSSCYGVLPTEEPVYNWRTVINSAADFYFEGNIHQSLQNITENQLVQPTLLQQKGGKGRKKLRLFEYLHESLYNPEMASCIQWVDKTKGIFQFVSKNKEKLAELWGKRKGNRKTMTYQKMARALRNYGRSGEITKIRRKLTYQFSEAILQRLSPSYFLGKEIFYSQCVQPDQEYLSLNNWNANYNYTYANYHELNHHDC
Method in brief: as §1

ELF4 = ELF4 (Homo sapiens, UniProt Q99607 1-663)
Method in brief: as §1

ELK4 = target: T9, ELK4 (Homo sapiens, UniProt P28324-2 1-405)
T9 sequence: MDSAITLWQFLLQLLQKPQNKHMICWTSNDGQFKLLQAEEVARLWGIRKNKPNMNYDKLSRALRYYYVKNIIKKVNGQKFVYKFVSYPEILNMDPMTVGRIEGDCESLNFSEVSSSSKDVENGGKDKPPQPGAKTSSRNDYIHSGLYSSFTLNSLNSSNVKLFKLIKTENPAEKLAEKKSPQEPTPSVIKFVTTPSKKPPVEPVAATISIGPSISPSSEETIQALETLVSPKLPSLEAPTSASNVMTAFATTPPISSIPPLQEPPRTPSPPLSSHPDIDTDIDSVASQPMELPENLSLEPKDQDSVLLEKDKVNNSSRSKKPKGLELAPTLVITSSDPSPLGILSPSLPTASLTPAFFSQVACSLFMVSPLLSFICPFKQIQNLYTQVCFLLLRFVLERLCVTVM
Method in brief: as §1

ETV2 = target: T10, ETV2 (Homo sapiens, UniProt O00321 1-342)
T10 sequence: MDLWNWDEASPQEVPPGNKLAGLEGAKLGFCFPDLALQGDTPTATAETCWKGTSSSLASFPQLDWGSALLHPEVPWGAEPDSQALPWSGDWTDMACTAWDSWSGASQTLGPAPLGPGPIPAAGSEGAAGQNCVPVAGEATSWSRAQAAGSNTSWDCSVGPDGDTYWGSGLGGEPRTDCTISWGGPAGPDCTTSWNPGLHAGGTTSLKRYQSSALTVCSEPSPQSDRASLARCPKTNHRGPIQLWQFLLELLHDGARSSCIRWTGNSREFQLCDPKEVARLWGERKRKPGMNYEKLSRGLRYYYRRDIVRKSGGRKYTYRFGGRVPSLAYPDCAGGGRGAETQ
Method in brief: as §1

ELF3 = target: T11, ELF3 (Homo sapiens, UniProt P78545 1-371)
T11 sequence: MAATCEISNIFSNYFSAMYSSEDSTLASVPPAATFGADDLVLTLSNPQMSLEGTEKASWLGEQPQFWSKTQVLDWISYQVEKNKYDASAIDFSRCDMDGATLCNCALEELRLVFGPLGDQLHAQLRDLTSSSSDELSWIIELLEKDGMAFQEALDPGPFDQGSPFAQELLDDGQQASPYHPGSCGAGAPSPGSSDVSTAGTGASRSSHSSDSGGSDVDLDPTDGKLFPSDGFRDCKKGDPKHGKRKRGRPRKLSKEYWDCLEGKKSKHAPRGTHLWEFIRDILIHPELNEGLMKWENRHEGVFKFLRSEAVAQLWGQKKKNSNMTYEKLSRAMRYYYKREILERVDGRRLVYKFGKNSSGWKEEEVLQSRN
Method in brief: as §1

CRX = CRX (Homo sapiens, UniProt O43186 1-299)
Method in brief: as §1

ETV1 = ETV1 (Homo sapiens, UniProt P50549 1-477)
Method in brief: as §1

Chain of ETV1 (P50549 whole entry): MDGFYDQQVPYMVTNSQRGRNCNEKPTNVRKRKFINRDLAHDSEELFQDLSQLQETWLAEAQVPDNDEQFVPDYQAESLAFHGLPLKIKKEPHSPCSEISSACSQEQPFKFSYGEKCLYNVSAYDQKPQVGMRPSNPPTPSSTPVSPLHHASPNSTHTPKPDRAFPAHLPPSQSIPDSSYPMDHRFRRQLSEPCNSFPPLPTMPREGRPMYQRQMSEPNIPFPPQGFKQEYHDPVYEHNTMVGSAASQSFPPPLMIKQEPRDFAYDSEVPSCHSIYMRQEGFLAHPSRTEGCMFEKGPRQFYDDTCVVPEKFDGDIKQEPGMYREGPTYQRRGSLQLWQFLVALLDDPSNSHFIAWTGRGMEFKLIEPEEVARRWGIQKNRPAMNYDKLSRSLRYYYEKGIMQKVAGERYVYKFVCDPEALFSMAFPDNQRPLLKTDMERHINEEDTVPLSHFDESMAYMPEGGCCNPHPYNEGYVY
Chain of ELF1 (P32519 whole entry): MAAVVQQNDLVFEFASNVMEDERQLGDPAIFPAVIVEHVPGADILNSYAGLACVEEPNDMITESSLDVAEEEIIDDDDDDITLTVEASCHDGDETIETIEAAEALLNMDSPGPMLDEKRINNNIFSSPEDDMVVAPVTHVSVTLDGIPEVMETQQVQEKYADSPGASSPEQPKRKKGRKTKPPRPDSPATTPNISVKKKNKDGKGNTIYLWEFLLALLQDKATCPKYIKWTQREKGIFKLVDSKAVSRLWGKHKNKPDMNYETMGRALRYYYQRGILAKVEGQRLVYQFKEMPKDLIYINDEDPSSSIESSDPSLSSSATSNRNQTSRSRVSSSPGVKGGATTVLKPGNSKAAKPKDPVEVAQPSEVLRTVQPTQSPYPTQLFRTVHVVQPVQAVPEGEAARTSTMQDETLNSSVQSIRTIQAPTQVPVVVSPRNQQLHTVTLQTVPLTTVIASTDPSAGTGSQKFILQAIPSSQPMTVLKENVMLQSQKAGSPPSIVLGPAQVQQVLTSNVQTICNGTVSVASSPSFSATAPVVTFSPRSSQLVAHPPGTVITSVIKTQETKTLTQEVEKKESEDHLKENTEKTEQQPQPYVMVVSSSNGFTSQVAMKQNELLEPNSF
Chain of CRX (O43186 whole entry): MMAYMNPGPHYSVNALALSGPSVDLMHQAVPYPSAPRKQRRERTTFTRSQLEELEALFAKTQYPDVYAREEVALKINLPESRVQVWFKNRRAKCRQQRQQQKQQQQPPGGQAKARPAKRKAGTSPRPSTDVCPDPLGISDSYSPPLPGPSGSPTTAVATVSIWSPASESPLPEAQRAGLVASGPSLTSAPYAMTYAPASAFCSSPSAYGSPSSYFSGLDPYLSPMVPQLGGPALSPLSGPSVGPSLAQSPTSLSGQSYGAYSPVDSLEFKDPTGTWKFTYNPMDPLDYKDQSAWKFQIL
Chain of ETV5 (P41161 whole entry): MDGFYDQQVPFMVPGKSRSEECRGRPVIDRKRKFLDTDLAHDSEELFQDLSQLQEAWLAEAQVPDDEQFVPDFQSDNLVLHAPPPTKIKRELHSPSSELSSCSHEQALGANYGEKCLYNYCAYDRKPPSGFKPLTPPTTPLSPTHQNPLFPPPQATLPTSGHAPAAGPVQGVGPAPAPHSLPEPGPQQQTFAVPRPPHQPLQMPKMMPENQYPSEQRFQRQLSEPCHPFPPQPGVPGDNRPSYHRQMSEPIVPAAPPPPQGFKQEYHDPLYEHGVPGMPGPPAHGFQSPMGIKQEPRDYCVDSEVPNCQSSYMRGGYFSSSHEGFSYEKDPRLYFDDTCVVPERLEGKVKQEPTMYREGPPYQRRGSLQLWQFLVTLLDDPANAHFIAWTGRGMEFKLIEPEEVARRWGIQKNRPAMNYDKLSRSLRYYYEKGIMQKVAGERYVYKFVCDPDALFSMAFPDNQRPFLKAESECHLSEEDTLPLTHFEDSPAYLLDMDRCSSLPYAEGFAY
Chain of ELF4 (Q99607 whole entry): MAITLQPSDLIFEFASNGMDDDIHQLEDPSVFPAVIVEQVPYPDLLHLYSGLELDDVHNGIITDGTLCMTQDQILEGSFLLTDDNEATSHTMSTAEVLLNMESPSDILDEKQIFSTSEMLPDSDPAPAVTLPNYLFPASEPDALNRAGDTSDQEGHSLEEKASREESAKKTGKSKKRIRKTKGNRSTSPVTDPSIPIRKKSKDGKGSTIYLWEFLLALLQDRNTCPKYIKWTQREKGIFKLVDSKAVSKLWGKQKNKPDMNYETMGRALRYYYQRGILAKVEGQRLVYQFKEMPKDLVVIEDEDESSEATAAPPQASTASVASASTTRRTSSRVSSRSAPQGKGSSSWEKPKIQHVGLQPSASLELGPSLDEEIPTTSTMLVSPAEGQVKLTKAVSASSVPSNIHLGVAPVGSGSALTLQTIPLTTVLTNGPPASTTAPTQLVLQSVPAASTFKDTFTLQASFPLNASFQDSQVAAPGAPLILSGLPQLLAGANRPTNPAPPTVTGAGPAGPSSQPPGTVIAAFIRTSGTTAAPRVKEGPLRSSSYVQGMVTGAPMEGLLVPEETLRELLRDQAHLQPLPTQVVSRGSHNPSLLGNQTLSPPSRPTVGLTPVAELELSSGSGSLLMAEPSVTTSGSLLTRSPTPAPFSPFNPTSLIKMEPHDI
Chain of SPIB (Q01892 whole entry): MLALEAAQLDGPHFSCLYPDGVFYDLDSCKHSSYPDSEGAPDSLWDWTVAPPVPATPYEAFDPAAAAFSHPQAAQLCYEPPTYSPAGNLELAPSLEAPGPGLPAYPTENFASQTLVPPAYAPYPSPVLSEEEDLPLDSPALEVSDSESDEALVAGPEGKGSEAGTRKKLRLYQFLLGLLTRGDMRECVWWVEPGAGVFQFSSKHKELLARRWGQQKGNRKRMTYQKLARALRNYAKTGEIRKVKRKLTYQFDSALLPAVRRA

Sequence	binding signal (FLI1)	binding signal (ELK1)	binding signal (GABPA)	binding signal (ERG)	binding signal (ELF1)	binding signal (EHF)	binding signal (SPI1)	binding signal (SPIB)	binding signal (ELK3)	binding signal (FEV)	binding signal (ETV5)	binding signal (SPIC)	binding signal (ELF4)	binding signal (ELK4)	binding signal (ETV2)	binding signal (ELF3)	binding signal (CRX)	binding signal (ETV1)
CCTACC	1.21 fold enrichment (6-mer frequency, TF over GST control)	1.37 fold enrichment (6-mer frequency, TF over GST control)	1.39 fold enrichment (6-mer frequency, TF over GST control)	1.29 fold enrichment (6-mer frequency, TF over GST control)	1.28 fold enrichment (6-mer frequency, TF over GST control)	1.33 fold enrichment (6-mer frequency, TF over GST control)	1.31 fold enrichment (6-mer frequency, TF over GST control)	1.38 fold enrichment (6-mer frequency, TF over GST control)	1.27 fold enrichment (6-mer frequency, TF over GST control)	1.29 fold enrichment (6-mer frequency, TF over GST control)	1.35 fold enrichment (6-mer frequency, TF over GST control)	1.36 fold enrichment (6-mer frequency, TF over GST control)	1.4 fold enrichment (6-mer frequency, TF over GST control)	1.22 fold enrichment (6-mer frequency, TF over GST control)	1.38 fold enrichment (6-mer frequency, TF over GST control)	1.1 fold enrichment (6-mer frequency, TF over GST control)	1.07 fold enrichment (6-mer frequency, TF over GST control)	1.47 fold enrichment (6-mer frequency, TF over GST control)
ACCACT	1.28 fold enrichment (6-mer frequency, TF over GST control)	1.22 fold enrichment (6-mer frequency, TF over GST control)	1.35 fold enrichment (6-mer frequency, TF over GST control)	1.27 fold enrichment (6-mer frequency, TF over GST control)	1.31 fold enrichment (6-mer frequency, TF over GST control)	1.25 fold enrichment (6-mer frequency, TF over GST control)	1.38 fold enrichment (6-mer frequency, TF over GST control)	1.19 fold enrichment (6-mer frequency, TF over GST control)	1.21 fold enrichment (6-mer frequency, TF over GST control)	1.35 fold enrichment (6-mer frequency, TF over GST control)	1.29 fold enrichment (6-mer frequency, TF over GST control)	1.38 fold enrichment (6-mer frequency, TF over GST control)	1.31 fold enrichment (6-mer frequency, TF over GST control)	1.29 fold enrichment (6-mer frequency, TF over GST control)	1.27 fold enrichment (6-mer frequency, TF over GST control)	1.23 fold enrichment (6-mer frequency, TF over GST control)	1.04 fold enrichment (6-mer frequency, TF over GST control)	1.2 fold enrichment (6-mer frequency, TF over GST control)
